Outcome data for 8 compounds are collected here from PubChem BioAssay AID1053183 (Broad Institute, 2014).

Measured potencies and affinities stand elsewhere. The source made the active and inactive calls.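 The calls were made as follows: active = cytotoxic compounds with fitted half-maximal concentration at most double the highest valid dose; inconclusive = flat curve with moderate signal loss, or unreliable fit; inactive = the rest.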

The assay is described as follows: cytotoxicity in HepG2 cells, dose response, cytotoxicity control, cell-based, cherry-picked samples (AID 1053183). The settings on record: HepG2 viability, CellTiter-Glo ATP luminescence, 72 h; series mostly up to 26 µM.
Consider `C[C@H](CO)N1C[C@H](C)[C@@H](CN(C)Cc2ccccc2)Oc2c(NC(=O)Cc3cn(C)c4ccccc34)cccc2C1=O`, for which the call was inactive.
For the compound `CO[C@@H](CN(C)Cc1cc(F)ccc1F)[C@@H](C)CN(C(=O)Nc1ccc(C(F)(F)F)cc1)[C@H](C)CO`, the compound was called inactive.
Consider `C/C=C/c1ccc([C@H]2[C@@H](CO)N3C(=O)CN(Cc4ccc(F)cc4)C[C@@H]23)cc1`, for which the call was inactive.
For the compound `COc1cccc(-c2cccc(-c3nc(C(=O)Nc4ccc(-c5ccccc5)cc4)cc4c3[C@@H](CCO)N(S(=O)C(C)(C)C)C4)c2)c1` (stereo partly drawn), the call was inactive.
For the compound `CNC[C@@H]1Oc2cc(C#Cc3ccccc3OC)ccc2S(=O)(=O)N([C@H](C)CO)C[C@H]1C`, the compound was called inactive.
In the case of `C[C@@H]1CN([C@@H](C)CO)C(=O)Cc2cc(NC(=O)C3CCCCC3)ccc2O[C@@H]1CN(C)Cc1ccc(Cl)c(Cl)c1`, the compound was called inactive.
Consider `COc1ccc2c3c(n(C)c2c1)[C@@H](CO)N(CC1CC1)CC31CN(C(=O)c2ccc3c(c2)OCO3)C1`, for which the compound was classed as inactive.
Turning to `CN(C)C(=O)c1cccc(-c2ccc(C3[C@@H]4CN(Cc5ccccc5F)C[C@H]3N4)cc2)c1` (stereo partly drawn), the call was inactive.
